Screening results (PubChem BioAssay)
Rows were chosen to be rich in hits. Some 1.1% of all compounds tested hit in one or more screens of this group.
SSB-PriA inh: inhibitors of Klebsiella pneumoniae PriA binding to SSB C-terminal tail; inhibition, % at 33 µM; AlphaScreen SSBct-PriA binding, biotinylated peptide; 430,000 tested, 0.6% active; in the data active = inhibition mostly above about 37%, no sharp cut-off; inactive = mostly below about 20%;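 also: plate controls were negative control peptide for no effect and reference peptide for full effect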
Mtb hypoxia inh: inhibitors of hypoxia-regulated fluorescent reporter in Mycobacterium tuberculosis. M. tuberculosis hypoxia-regulated fluorescent reporter, fluorescence. fluorescence inhibition, % (no concentration beside the values). 300,000 tested, 0.1% active. AID 1159583; in the data active = fluorescence inhibition mostly above about 23%, no sharp cut-off; inactive = mostly below about 17%
Sa RN4220 lethal: kills Staphylococcus aureus RN4220 | S. aureus RN4220 growth, OD600, 16 h | inhibition, % (no concentration beside the values) | 330,000 tested, 0.33% active; in the data active = inhibition above about 85%;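 also: plate controls were untreated cells for no effect and reference antibiotic for full effect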
ugtP null kill: compounds lethal to S. aureus RN4220 ugtP deletion mutant | OD600 growth, 16 h | growth inhibition, % (no concentration beside the values) | 330,000 tested, 0.54% active | AID 1259309; in the data active = growth inhibition above about 68%;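 also: plate controls were untreated wells for no effect and antibiotic for full effect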
* = called active by the depositor; · = no result shown; ! = not active in a repeat.

SMILES | SSB-PriA inh | Mtb hypoxia inh | Sa RN4220 lethal | ugtP null kill
Cc1ccc(C)c(OCc2cc(C(=O)N(C)Cc3nccn3C)no2)c1 | 10.3 | · | · | ·
N#CC1=C(N)Oc2cc3ccccc3cc2C1c1cccnc1 (configuration not stated) | 7.5 | 17.3 | 2.3 | 10.4
O=C(CSc1ccc(-c2ccccn2)nn1)NCc1ccccc1 | 50.0*! | 14.7 | 2.6 | 1.7
O=C(c1ccc([N+](=O)[O-])o1)N1CCN(Cc2nc(-c3ccc(F)cc3)cs2)CC1 | 11.0* | · | · | ·
O=C(c1ccccc1F)N1CCN(c2ccc(-c3ccccn3)nn2)CC1 | 108.0* | · | · | ·
COc1ccc(NN=C(C(N)=O)C2=NC(C)(C)Cc3ccccc32)cc1 | 77.8* | 8.6 | -0.9 | 1.8
c1ccc(CNc2nc(N3CCN(c4ccccc4)CC3)nc3ccccc23)cc1 | 31.0 | · | · | ·
Cc1ccc(/C=C2/Sc3ccccc3N(CC(=O)NCC3CCCO3)C2=O)cc1 (configuration not stated) | 3.6 | -4.7 | 2.7 | 8.1
O=C(CSc1nccn2nc(-c3ccc(Cl)cc3)cc12)Nc1ccc(Oc2ccccc2)cc1 | -5.0 | · | · | ·
Cc1cccc(N2CCN(C(=O)c3ccc(CS(=O)Cc4ccc(Cl)cc4)o3)CC2)c1C (configuration not stated) | 14.3 | 11.2 | -3.1 | 69.0
CCCCCCc1c(O)c2ccccc2[nH]c1=O | -3.9 | 5.4 | -0.9 | 3.4
O=C(c1nc2ccccc2s1)N1CCc2ncncc2C1 | 3.0 | · | · | ·
Oc1c(N=Nc2ccccn2)ccc2ccccc12 | 49.1* | -74.4 | -3.0 | -4.0
CCS(=O)(=O)c1ccc(CC(=O)Nc2nnc(-c3ccco3)o2)cc1 | 54.0* | · | · | ·
COc1ccccc1C1CCN(C(=O)c2ccccc2)CC1 | -11.6 | 9.3 | 9.2 | 14.7
O=C(CSc1cccc2cccnc12)Nc1ccc(C(=O)O)cc1 | 133.0* | · | · | ·
Cc1nc(-c2ccc(N3CCN(C(=O)c4ccc5ncsc5c4)CC3)nc2)no1 | -4.0 | · | · | ·
CC[n+]1ccccc1/C=C/c1ccc(N(C)C)cc1 | -5.7 | · | 2.4 | 6.7
COC(=O)C1=C(C)N(c2ccc(C)c(C)c2)/C(=C/c2ccc(O)cc2)C1=O | 2.2 | 1.8 | 92.8* | 91.3*
O=C(CN1CCN(c2nccn2-c2ccccc2F)CC1)N1CCc2ccccc21 | 44.0* | · | · | ·
O=C(NC(=S)Nc1ccc(O)cc1)C1CCCC1 | -7.6 | 16.0 | 2.1 | 86.7*
COc1ccc2nc(-c3ccc(Cl)c(NC(=O)c4ccccc4C)c3)cn2n1 | -9.0 | · | · | ·
CCOc1ccc(NC(=O)Nc2ccc(Br)cn2)cc1 | 81.7* | -5.0 | 1.8 | 4.3
COc1cc2ccccc2cc1C(=O)Nc1ccc(Cl)cc1C(=O)c1ccccc1Cl | -5.0 | · | · | ·
CCC1CCCCN1S(=O)(=O)c1ccc(C(=O)Nc2nnc(C3CC3)o2)cc1 (configuration not stated) | -16.1 | -1.4 | 62.3 | 50.3
SMILES | SSB-PriA inh | Mtb hypoxia inh | Sa RN4220 lethal | ugtP null kill
O=C(NCCN1CCOCC1)C(=O)NCC1CCN(C2CCCC2)CC1 | -5.0 | · | · | ·
Cc1ccc(-n2c(-c3ccc(Br)cc3)c[n+]3c2CCc2ccc4cccnc4c2-3)cc1 | 37.7 | · | 99.0* | 90.1
Clc1ccc2[nH]c3c(c2c1)CCc1cn[nH]c1-3 | 2.1 | -8.0 | 98.3* | 78.8
O=C(O)CCCN1C(=O)C2C3CC(C2C1=O)C1C(c2cccs2)c2sc(=O)[nH]c2SC31 (configuration not stated) | 8.0 | · | · | ·
Cc1cccc(NC(=O)Nc2ccc3c(c2)N(C)C(=O)CS3)n1 | 104.2* | 5.1 | 6.8 | 3.7
CC(C)c1ccc(-n2c(O)c(/C=N/NC(=O)c3ccccc3O)c(=O)[nH]c2=S)cc1 | · | 14.8 | 88.5 | 10.1*
COc1cc(C(=O)NCc2n[nH]c(=O)c3ccccc23)c([N+](=O)[O-])cc1OC | -2.0 | · | · | ·
NS(=O)(=O)c1ccc(Nc2ccc3cc(S(=O)(=O)N4CCCCC4)ccc3n2)cc1 | -15.4 | 1.0 | -1.3 | -9.2
COc1ccccc1CNC(=O)Nc1cccs1 | 3.6 | 4.1 | 53.1 | 26.4
O=C(CCn1nc(-c2ccccc2)cc1-c1ccccc1)N/N=C\c1ccco1 | 20.0 | · | · | ·
CC(=O)Nc1ccc(NC(=O)CSc2ccc3nnc(-c4ccccn4)n3n2)cc1 | 39.3* | 9.2 | 1.9 | -6.2
CCOc1ccc(-n2c(C)cc(C(=O)NS(=O)(=O)c3ccc(C)cc3)c2C)cc1 | -12.2 | 1.1 | 1.7 | 92.2*
O=C(NC[C@H](O)c1cccc2ccccc12)C(=O)Nc1ccc2c(c1)OCO2 | 0.0 | · | · | ·
O=C(COc1ccccc1F)NCCn1ncc2c(=O)n(Cc3ccc(Br)cc3)cnc21 | -4.0 | · | · | ·
Cc1ccc(/C=N\NC(=O)CNC(=O)COc2ccc(Cl)cc2)o1 | -14.0 | · | · | ·
COc1ccccc1C(CNc1ccc(S(=O)(=O)N2CCCC2)cc1[N+](=O)[O-])N(C)C (configuration not stated) | -4.3 | 0.9 | 0.9 | 0.4
COc1ccc(-c2nnc(NC(=O)c3ccc(S(=O)(=O)N4COCC4(C)C)cc3)o2)cc1 | -14.8 | 0.9 | 54.0 | 49.5
O=C(NCc1ccnc(-c2cccs2)c1)NCc1ccc2c(c1)OCO2 | 2.0 | · | · | ·
Cc1ccc(NC(=O)c2nnn(Cc3ccccc3C)c2N)c(Br)c1 | 7.0 | · | · | ·
CC(=NNC(=O)c1ccccc1F)c1ccccn1 | 50.6* | -6.5 | 8.6 | -2.2
CCCCCCCC[n+]1cccc2c3ccccc3ccc21 | -2.2 | 7.8 | 99.6* | 100.5*
C(=NNc1nncc2ccccc12)c1ccccn1 | 51.0* | 10.5 | 9.5 | 0.9
CCn1cc(NC(=O)Nc2ccc(OC(F)F)cc2)c2ccccc21 | 40.0* | · | · | ·
Cc1ccc(Nc2c(-c3ccccn3)nc3ccc(C)cn23)cc1 | -14.1 | · | 100.1* | 95.0*
O=C(OCc1ccccc1F)c1cc2ccccc2cc1O | -39.3 | -2.7 | 3.2 | 87.4*
SMILES | SSB-PriA inh | Mtb hypoxia inh | Sa RN4220 lethal | ugtP null kill
O=C(Nc1cccnc1)c1cc(-n2cccn2)ccn1 | -8.0 | · | · | ·
CCCC(C)C1(CC)C(=N)NC(=O)NC1=O (configuration not stated) | 1.6 | · | · | ·
COC(=O)N1CCC(CNC(=O)CCc2ccccc2F)CC1 | -3.0 | · | · | ·
O=C(C[n+]1ccc(CCSc2ccc(F)cc2)cc1)c1ccccc1 | 46.0* | 8.4 | -7.0 | 14.4
N#Cc1nc(COc2ccc(F)cc2)oc1N1CCCCC1 | 16.9 | 7.0 | 1.4 | -0.2
O=C(O)CN1C(=O)c2cccc3c(Br)ccc1c23 | 0.8 | 3.7 | 1.9 | 0.2
CC1COc2c(N3CCN(C)CC3)c(F)cc3c(=O)c(C(=O)O)cn1c23 (configuration not stated) | -4.0 | · | 100.1* | 98.7*
O=C(Nc1nc2ccc(SC(F)F)cc2s1)c1ccc(NS(=O)(=O)c2ccc(F)c(F)c2)cc1 | 4.3 | 3.1 | 100.4* | 100.4*
